Experimental data reported in PubChem BioAssay AID1159580 (chemical genetic matrix, 2015).
In all, about 5,500 compounds went through this assay and about 2,000 (36%) were called active. Roughly 18% stayed inconclusive and do not appear here. Cut-off read from the data, not from the text of the source: active = normalized growth mostly below about 0.91 (no sharp cut-off); inconclusive = no clear call, values can overlap the other calls; inactive = mostly above about 0.92. The list shows a part of the results.

Assay: chemical genetic growth profiling, strain panel (AID 1159580);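 note: tested at 20 µM; growth read once vehicle control cultures reached saturation at 30 °C; 1 = growth at the plate median or of vehicle wells; lower values mean less growth of the strain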
Conditions: growth OD

Measured: normalized growth

C[C@]12CCC(=O)C=C1CCC1C2C(=O)C[C@@]2(C)C1CC[C@]2(O)C(=O)CO (stereo partly drawn)
inactive: S. cerevisiae deletion strains, locus YJL187C, strain SWE1, stronger effect = lower value 1.01 | S. cerevisiae deletion strains, locus YJR043C, strain POL32, stronger effect = lower value 1 | S. cerevisiae deletion strains, locus YJR066W, strain TOR1, stronger effect = lower value 0.967 | S. cerevisiae deletion strains, locus YKL009W, strain mrt4, stronger effect = lower value 1.06 | S. cerevisiae deletion strains, locus YKL068W, stronger effect = lower value 1.01 | S. cerevisiae deletion strains, locus YKL085W, strain MDH1 (second series), stronger effect = lower value 0.994 | S. cerevisiae deletion strains, locus YKL085W, strain MDH1, stronger effect = lower value 0.994 | S. cerevisiae deletion strains, locus YKL160W, strain elf1, stronger effect = lower value 1 | S. cerevisiae deletion strains, locus YKR001C, strain vps1, stronger effect = lower value 0.998 | S. cerevisiae deletion strains, locus YKR026C, strain gcn3, stronger effect = lower value 0.99 | S. cerevisiae deletion strains, locus YKR091W, strain srl3, stronger effect = lower value 0.999 | S. cerevisiae deletion strains, locus YLL001W, strain dnm1, stronger effect = lower value 1.03 | S. cerevisiae deletion strains, locus YLL026W, stronger effect = lower value 1 | S. cerevisiae deletion strains, locus YLL041C, strain sdh2, stronger effect = lower value 1.01 | S. cerevisiae deletion strains, locus YLR027C, strain aat2, stronger effect = lower value 1.01 | S. cerevisiae deletion strains, locus YLR039C, strain RIC1, stronger effect = lower value 1.01 | S. cerevisiae deletion strains, locus YLR058C, strain SHM2, stronger effect = lower value 0.981 | S. cerevisiae deletion strains, locus YLR102C, strain apc9, stronger effect = lower value 0.995 | S. cerevisiae deletion strains, locus YLR113W, strain HOG1, stronger effect = lower value 0.951 | S. cerevisiae deletion strains, locus YLR221C, strain rsa3, stronger effect = lower value 1 | S. cerevisiae deletion strains, locus YLR258W, strain gsy2, stronger effect = lower value 1.01 | S. cerevisiae deletion strains, locus YLR262C, strain YPT6 (second series), stronger effect = lower value 0.995 | S. cerevisiae deletion strains, locus YLR262C, strain YPT6, stronger effect = lower value 1.03 | S. cerevisiae deletion strains, locus YLR268W, strain sec22, stronger effect = lower value 1.05 | S. cerevisiae deletion strains, locus YLR320W, strain mms22, stronger effect = lower value 0.988 | S. cerevisiae deletion strains, locus YLR330W, strain CHS5, stronger effect = lower value 1 | S. cerevisiae deletion strains, locus YLR342W, strain FKS1 (second series), stronger effect = lower value 1.03 | S. cerevisiae deletion strains, locus YLR342W, strain FKS1, stronger effect = lower value 0.992 | S. cerevisiae deletion strains, locus YLR357W, strain rsc2, stronger effect = lower value 0.993 | S. cerevisiae deletion strains, locus YLR370C, strain arc18, stronger effect = lower value 1.01 | S. cerevisiae deletion strains, locus YLR371W, strain rom2, stronger effect = lower value 1.01 | S. cerevisiae deletion strains, locus YLR384C, strain iki3, stronger effect = lower value 1 | S. cerevisiae deletion strains, locus YLR418C, strain cdc73, stronger effect = lower value 1.03 | S. cerevisiae deletion strains, locus YML016C, strain PPZ1, stronger effect = lower value 1 | S. cerevisiae deletion strains, locus YML032C, strain rad52, stronger effect = lower value 0.957 | S. cerevisiae deletion strains, locus YML120C, strain ndi1, stronger effect = lower value 1.02 | S. cerevisiae deletion strains, locus YML124C, strain tub3, stronger effect = lower value 1 | S. cerevisiae deletion strains, locus YMR058W, strain fet3, stronger effect = lower value 0.998 | S. cerevisiae deletion strains, locus YMR078C, strain ctf18, stronger effect = lower value 1 | S. cerevisiae deletion strains, locus YMR125W, strain sto1, stronger effect = lower value 1 | S. cerevisiae deletion strains, locus YMR129W, stronger effect = lower value 0.989 | S. cerevisiae deletion strains, locus YMR205C, strain PFK2, stronger effect = lower value 0.987 | S. cerevisiae deletion strains, locus YMR223W, strain ubp8, stronger effect = lower value 0.977 | S. cerevisiae deletion strains, locus YMR231W, strain pep5, stronger effect = lower value 1.01 | S. cerevisiae deletion strains, locus YMR263W, strain SAP30, stronger effect = lower value 1 | S. cerevisiae deletion strains, locus YMR307W, strain GAS1, stronger effect = lower value 1.03 | S. cerevisiae deletion strains, locus YNL067W, strain RPL9B, stronger effect = lower value 1 | S. cerevisiae deletion strains, locus YNL071W, strain lat1, stronger effect = lower value 1.01 | S. cerevisiae deletion strains, locus YNL183C, strain NPR1, stronger effect = lower value 0.926 | S. cerevisiae deletion strains, locus YNL209W, strain ssb2, stronger effect = lower value 1 | S. cerevisiae deletion strains, locus YNL233W, strain BNI4, stronger effect = lower value 0.994 | S. cerevisiae deletion strains, locus YNL248C, strain rpa49, stronger effect = lower value 1 | S. cerevisiae deletion strains, locus YNL250W, strain rad50, stronger effect = lower value 0.999 | S. cerevisiae deletion strains, locus YNL271C, strain bni1, stronger effect = lower value 1 | S. cerevisiae deletion strains, locus YNL298W, strain CLA4, stronger effect = lower value 1.02 | S. cerevisiae deletion strains, locus YNL307C, strain MCK1, stronger effect = lower value 1.01 | S. cerevisiae deletion strains, locus YNL322C, strain KRE1 (second series), stronger effect = lower value 1 | S. cerevisiae deletion strains, locus YNR049C, strain mso1, stronger effect = lower value 1.01 | S. cerevisiae deletion strains, locus YNR052C, strain pop2, stronger effect = lower value 1 | S. cerevisiae deletion strains, locus YOL012C, strain htz1 0.71 | S. cerevisiae deletion strains, locus YOL147C, strain pex11, stronger effect = lower value 1.01 | S. cerevisiae deletion strains, locus YOR001W, strain rrp6, stronger effect = lower value 1.01 | S. cerevisiae deletion strains, locus YOR061W, strain CKA2, stronger effect = lower value 1.01 | S. cerevisiae deletion strains, locus YOR069W, strain VPS5, stronger effect = lower value 1.01 | S. cerevisiae deletion strains, locus YOR070C, strain gyp1, stronger effect = lower value 1.01 | S. cerevisiae deletion strains, locus YOR080W, strain dia2, stronger effect = lower value 1 | S. cerevisiae deletion strains, locus YOR083W, strain WHI5, stronger effect = lower value 1 | S. cerevisiae deletion strains, locus YOR106W, strain vam3, stronger effect = lower value 1.01 | S. cerevisiae deletion strains, locus YOR136W, strain idh2, stronger effect = lower value 1.01 | S. cerevisiae deletion strains, locus YOR144C, strain elg1, stronger effect = lower value 1 | S. cerevisiae deletion strains, locus YOR184W, strain ser1, stronger effect = lower value 1.03 | S. cerevisiae deletion strains, locus YOR231W, strain MKK1, stronger effect = lower value 0.985 | S. cerevisiae deletion strains, locus YOR265W, strain rbl2, stronger effect = lower value 1.02 | S. cerevisiae deletion strains, locus YOR270C, strain vph1, stronger effect = lower value 1.04 | S. cerevisiae deletion strains, locus YOR290C, strain snf2, stronger effect = lower value 0.964 | S. cerevisiae deletion strains, locus YOR316C, strain cot1, stronger effect = lower value 1 | S. cerevisiae deletion strains, locus YPL051W, strain arl3, stronger effect = lower value 1.02 | S. cerevisiae deletion strains, locus YPL055C, strain LGE1, stronger effect = lower value 0.992 | S. cerevisiae deletion strains, locus YPL078C, strain atp4, stronger effect = lower value 1.01 | S. cerevisiae deletion strains, locus YPL106C, strain sse1, stronger effect = lower value 0.96 | S. cerevisiae deletion strains, locus YPL240C, strain hsp82, stronger effect = lower value 0.981 | S. cerevisiae deletion strains, locus YPL256C, strain CLN2, stronger effect = lower value 0.981 | S. cerevisiae deletion strains, locus YPR119W, strain clb2, stronger effect = lower value 1 | S. cerevisiae deletion strains, locus YPR141C, strain kar3, stronger effect = lower value 0.994 | S. cerevisiae deletion strains, locus YPR163C, strain tif3, stronger effect = lower value 0.996 | S. cerevisiae deletion strains, locus YPR167C, strain met16, stronger effect = lower value 1.01 | S. cerevisiae deletion strains, strain wtn01, stronger effect = lower value 1.05 | S. cerevisiae strains, strain wild type, stronger effect = lower value 0.995
